# Assay results published in paper PMC9911399, “Two distinct binding modes provide the RNA-binding protein RbFox with extraordinary sequence specificity”.
# Substitutions are numbered along the chain they refer to; changes in the protein carry UniProt numbers. In all, about 16,000 sequences were measured (“ka relative to ugcaugu”: median about 0.0091, highest 2% from about 0.032 on). The full list was thinned out, with the highest values kept by preference.
# T1: RBFOX1 RRM (Homo sapiens, UniProt Q9NWB1 109-208)
# T1 sequence: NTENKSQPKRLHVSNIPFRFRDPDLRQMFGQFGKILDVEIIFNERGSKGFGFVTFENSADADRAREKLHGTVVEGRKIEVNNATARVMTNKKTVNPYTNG
# B1: CAACUAC (DNA:RNA)
# RNA: GGGAGACCGGAAUUCAGAUUGUCCCAACUACUUAAAUCCCGUCGUAGCCACCA
# DNA 1: CAATCTGAATTCCGGTCTCCC
# DNA 2: TGGTGGCTACGACGGGATT
# B2: UGACGCG (DNA:RNA)
# RNA: B1 RNA with C25U, A26G, U29G, A30C, C31G
# DNA 1: CAATCTGAATTCCGGTCTCCC
# DNA 2: TGGTGGCTACGACGGGATT
# B3: UACCGAU (DNA:RNA)
# RNA: B1 RNA with C25U, A27C, U29G, C31U
# DNA 1: CAATCTGAATTCCGGTCTCCC
# DNA 2: TGGTGGCTACGACGGGATT
# B4: GACGCUG (DNA:RNA)
# RNA: B1 RNA with C25G, A27C, C28G, U29C, A30U, C31G
# DNA 1: CAATCTGAATTCCGGTCTCCC
# DNA 2: TGGTGGCTACGACGGGATT
# B5: GUUAAUC (DNA:RNA)
# RNA: B1 RNA with C25G, A26U, A27U, C28A, U29A, A30U
# DNA 1: CAATCTGAATTCCGGTCTCCC
# DNA 2: TGGTGGCTACGACGGGATT
# B6: GGAGUCU (DNA:RNA)
# RNA: B1 RNA with C25G, A26G, C28G, A30C, C31U
# DNA 1: CAATCTGAATTCCGGTCTCCC
# DNA 2: TGGTGGCTACGACGGGATT
# B7: GGGAUCU (DNA:RNA)
# RNA: B1 RNA with C25G, A26G, A27G, C28A, A30C, C31U
# DNA 1: CAATCTGAATTCCGGTCTCCC
# DNA 2: TGGTGGCTACGACGGGATT
# B8: GCGGAUC (DNA:RNA)
# RNA: B1 RNA with C25G, A26C, A27G, C28G, U29A, A30U
# DNA 1: CAATCTGAATTCCGGTCTCCC
# DNA 2: TGGTGGCTACGACGGGATT
# B9: GGAGAUC (DNA:RNA)
# RNA: B1 RNA with C25G, A26G, C28G, U29A, A30U
# DNA 1: CAATCTGAATTCCGGTCTCCC
# DNA 2: TGGTGGCTACGACGGGATT
# B10: GGAUCUC (DNA:RNA)
# RNA: B1 RNA with C25G, A26G, C28U, U29C, A30U
# DNA 1: CAATCTGAATTCCGGTCTCCC
# DNA 2: TGGTGGCTACGACGGGATT
# B11: GGGGAUC (DNA:RNA)
# RNA: B1 RNA with C25G, A26G, A27G, C28G, U29A, A30U
# DNA 1: CAATCTGAATTCCGGTCTCCC
# DNA 2: TGGTGGCTACGACGGGATT
# B12: CGGAUCU (DNA:RNA)
# RNA: B1 RNA with A26G, A27G, C28A, A30C, C31U
# DNA 1: CAATCTGAATTCCGGTCTCCC
# DNA 2: TGGTGGCTACGACGGGATT
# B13: GGAUCUU (DNA:RNA)
# RNA: B1 RNA with C25G, A26G, C28U, U29C, A30U, C31U
# DNA 1: CAATCTGAATTCCGGTCTCCC
# DNA 2: TGGTGGCTACGACGGGATT
# B14: GGGAGUC (DNA:RNA)
# RNA: B1 RNA with C25G, A26G, A27G, C28A, U29G, A30U
# DNA 1: CAATCTGAATTCCGGTCTCCC
# DNA 2: TGGTGGCTACGACGGGATT
# B15: GGGAAUC (DNA:RNA)
# RNA: B1 RNA with C25G, A26G, A27G, C28A, U29A, A30U
# DNA 1: CAATCTGAATTCCGGTCTCCC
# DNA 2: TGGTGGCTACGACGGGATT
# B16: CGGAGUC (DNA:RNA)
# RNA: B1 RNA with A26G, A27G, C28A, U29G, A30U
# DNA 1: CAATCTGAATTCCGGTCTCCC
# DNA 2: TGGTGGCTACGACGGGATT
# B17: UAUUACU (DNA:RNA)
# RNA: B1 RNA with C25U, A27U, C28U, U29A, A30C, C31U
# DNA 1: CAATCTGAATTCCGGTCTCCC
# DNA 2: TGGTGGCTACGACGGGATT
# B18: AUAAGGU (DNA:RNA)
# RNA: B1 RNA with C25A, A26U, C28A, U29G, A30G, C31U
# DNA 1: CAATCTGAATTCCGGTCTCCC
# DNA 2: TGGTGGCTACGACGGGATT
# B19: CCGAAGU (DNA:RNA)
# RNA: B1 RNA with A26C, A27G, C28A, U29A, A30G, C31U
# DNA 1: CAATCTGAATTCCGGTCTCCC
# DNA 2: TGGTGGCTACGACGGGATT
# B20: AGGUAUU (DNA:RNA)
# RNA: GGGAGACCGGAAUUCAGAUUGUCCAGGUAUUUUAAAUCCCGUCGUAGCCACCA
# DNA 1: CAATCTGAATTCCGGTCTCCC
# DNA 2: TGGTGGCTACGACGGGATT
# B21: UCAUCUG (DNA:RNA)
# RNA: B20 RNA with A25U, G26C, G27A, A29C, U31G
# DNA 1: CAATCTGAATTCCGGTCTCCC
# DNA 2: TGGTGGCTACGACGGGATT
# B22: GAGUUUA (DNA:RNA)
# RNA: B20 RNA with A25G, G26A, A29U, U31A
# DNA 1: CAATCTGAATTCCGGTCTCCC
# DNA 2: TGGTGGCTACGACGGGATT
# B23: ACUCUUU (DNA:RNA)
# RNA: B20 RNA with G26C, G27U, U28C, A29U
# DNA 1: CAATCTGAATTCCGGTCTCCC
# DNA 2: TGGTGGCTACGACGGGATT
# B24: AGGUCUA (DNA:RNA)
# RNA: B20 RNA with A29C, U31A
# DNA 1: CAATCTGAATTCCGGTCTCCC
# DNA 2: TGGTGGCTACGACGGGATT
# B25: CGGGAUC (DNA:RNA)
# RNA: B20 RNA with A25C, U28G, U31C
# DNA 1: CAATCTGAATTCCGGTCTCCC
# DNA 2: TGGTGGCTACGACGGGATT
# B26: CGGAAUC (DNA:RNA)
# RNA: B20 RNA with A25C, U28A, U31C
# DNA 1: CAATCTGAATTCCGGTCTCCC
# DNA 2: TGGTGGCTACGACGGGATT
# B27: GAGAGUC (DNA:RNA)
# RNA: B20 RNA with A25G, G26A, U28A, A29G, U31C
# DNA 1: CAATCTGAATTCCGGTCTCCC
# DNA 2: TGGTGGCTACGACGGGATT
# B28: CCGGAUC (DNA:RNA)
# RNA: B20 RNA with A25C, G26C, U28G, U31C
# DNA 1: CAATCTGAATTCCGGTCTCCC
# DNA 2: TGGTGGCTACGACGGGATT
# B29: GAGUCUC (DNA:RNA)
# RNA: B20 RNA with A25G, G26A, A29C, U31C
# DNA 1: CAATCTGAATTCCGGTCTCCC
# DNA 2: TGGTGGCTACGACGGGATT
# B30: CCGAGUC (DNA:RNA)
# RNA: B20 RNA with A25C, G26C, U28A, A29G, U31C
# DNA 1: CAATCTGAATTCCGGTCTCCC
# DNA 2: TGGTGGCTACGACGGGATT
# B31: CAUGGAC (DNA:RNA)
# RNA: B1 RNA with A27U, C28G, U29G
# DNA 1: CAATCTGAATTCCGGTCTCCC
# DNA 2: TGGTGGCTACGACGGGATT
# Target: T1, RBFOX1 RRM
# Assay: EMSA; HiTS-Eq, 1 nM pool, 10 min; buffer printed only for the single-RNA assays: 10 mM Tris pH 7.5, 150 mM NaCl, 3.4 mM EDTA, 0.001% NP-40, 30 C
# Details: tags: His6 N-terminal (pET28a); label: 5' 32P
# Summary of the method: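 Relative association constants, normalised to the cognate motif, were derived by comparing read counts of each RNA species with those of the control reaction. The RNA sequenced was the free fraction, separated by 8% native PAGE after a 10 min equilibration in 50 µL of 1 nM 5′-radiolabelled RNA (7 randomized nucleotides) with increasing concentrations of purified wild-type or mutant RbFox RRM.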
row,Binder,binding signal
1,B1,0.000393 KA relative to UGCAUGU
2,B2,0.0215 KA relative to UGCAUGU
3,B3,0.00545 KA relative to UGCAUGU
4,B4,0.0241 KA relative to UGCAUGU
5,B5,0.00989 KA relative to UGCAUGU
6,B6,0.0284 KA relative to UGCAUGU
7,B7,0.0381 KA relative to UGCAUGU
8,B8,0.00958 KA relative to UGCAUGU
9,B9,0.0208 KA relative to UGCAUGU
10,B10,0.0209 KA relative to UGCAUGU
11,B11,0.0348 KA relative to UGCAUGU
12,B12,0.0232 KA relative to UGCAUGU
13,B13,0.0133 KA relative to UGCAUGU
14,B14,0.0339 KA relative to UGCAUGU
15,B15,0.0328 KA relative to UGCAUGU
16,B16,0.0303 KA relative to UGCAUGU

row,Binder,binding signal
1,B17,0.00399 KA relative to UGCAUGU
2,B18,0.00979 KA relative to UGCAUGU
3,B19,0.00878 KA relative to UGCAUGU
4,B20,0.0064 KA relative to UGCAUGU
5,B21,0.00773 KA relative to UGCAUGU
6,B22,0.00687 KA relative to UGCAUGU
7,B23,0.00357 KA relative to UGCAUGU
8,B24,0.00527 KA relative to UGCAUGU
9,B25,0.0318 KA relative to UGCAUGU
10,B26,0.0233 KA relative to UGCAUGU
11,B27,0.0183 KA relative to UGCAUGU
12,B28,0.0104 KA relative to UGCAUGU
13,B29,0.032 KA relative to UGCAUGU
14,B30,0.0112 KA relative to UGCAUGU
15,B31,0.00577 KA relative to UGCAUGU
